# Results published in ChEMBL document CHEMBL1201862, “PubChem BioAssay data set” (2004).
# Hit rate of the full screen: of about 58,000 sequences, about 3,600 (6.2%) were called active. Cut-off read from the data, not from the text of the source: active = GI50 up to about 1.1 µM and inactive = higher. These entries were drawn from the full list. Results with a measured potency or affinity are listed apart.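 Compound exposure: 48 hours, 5 concentrations, 96-well plates. Here, GI50 denotes the concentration required for 50% inhibition of growth.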
# System: OVCAR-8
# Test: NCI tumour cell line growth inhibition, 48 h
row,Substance,GI50 [µM]
1,"[Bis(aminomethyl)dimethylsilane]tetrachloroplatinum(IV), CHEMBL2146190",12
2,"mu-(1,7-nanodiamine-N,N')bis-(cis-aminedichloroplatimum (II)), CHEMBL2146215",52.6
3,"CISPLATIN, CHEMBL11359",4.52
4,"[Bis(aminomethyl)diethylsilane]tetrachloroplatinum(IV), CHEMBL2146203",3.53
5,"[Bis(aminomethyl)ethylmethylsilane]tetrachloroplatinum(IV), CHEMBL2146192",3.7
6,"[Bis(aminomethyl)tetramethylenesilane]tetrachloropaltinum(IV), CHEMBL2146189",6.01
7,"cis-Bis[[(trimethylsilyl)methyl]amino]tetrachloroplatinum(IV), CHEMBL2146191",2.44
8,"[Bis(aminomethyl)dimethylsilane]dichloroplatinum (II), CHEMBL2146201",29.8
9,"[Bis(aminomethyl)pentamethylenesilane]tetrachloropaltinum(IV), CHEMBL2146204",2.17
10,"[Bis(aminomethyl)tetramethylenesilane]dichloropaltinum(II), CHEMBL2146205",17
11,"[Bis(aminomethyl)pentamethylenesilane]dichloropaltinum(II), CHEMBL2146202",2.05
